The nature of test [1]: Wnt pathway potentiators raising nuclear beta-catenin – imaging, WNT3A-conditioned medium, mouse C2C12, NPC library, primary screen (AID 1117326; in the data active = nuclear beta-catenin stimulation mostly above about 4.2%, no sharp cut-off; inactive = mostly below about 10%). To be noted: stronger effect = higher value.
Test [2] can be described thus: stimulators of insulin release from INS-1E, primary screen, cell-based, 5 mM glucose, NPC library (AID 1117329;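 active = compound raises insulin release from rat beta cells at 5 mM glucose, no numeric limit stated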). To be noted: rat INS-1E insulin secretion, at 10 µM, stronger effect = higher value.
The nature of test [3]: growth inhibition of GSK3B-pretreated HCT116 cells – cell-based, CellTiter-Glo, 0.2 to 20 µM (AID 1117336;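 active = compounds lowering colon cancer cell viability after pretreatment blocking the GSK3B kinase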). The following applies: HCT116 viability after GSK3B inhibitor, at 20 µM, stronger effect = higher value. A general note: In ATP-based viability assays light output follows the ATP content of the culture.
The nature of test [4]: inhibition of endothelial tube formation, primary screen, imaging, VEGF stimulated, CD31 staining, tube area, NPC library (AID 1117340;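 active = compound that reduces growth-factor-driven endothelial tube area in a mixed cell culture, no cutoff stated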). The following applies: VEGF-stimulated ADSC/ECFC co-culture, at 10 µM, stronger effect = higher value.
The nature of test [5]: GLP1 release stimulators, primary, NCI-H716, NPC library (AID 1117341;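 active = compound raises GLP1 secretion from the human gut endocrine cells, with no numeric limit stated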). To be noted: NCI-H716 cells, at 10 µM, stronger effect = higher value.
A short description of test [6]: HCT116 colon cancer cell growth inhibition, primary screen, CellTiter-Glo luminescence, NPC library (AID 1117342;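 active = compounds that lower survival of HCT116 colon cancer cells in the luminescence readout, no numeric limit stated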). The following applies: at 20 µM (top of the series).
Test [7] in a line: reduced SW480 viability measured with CellTiter-Glo, NPC library, primary (AID 1117343;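 active = compounds that lower viability of the colon cancer cells in the luminescence readout, with no numeric limit stated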). To be noted: CellTiter-Glo luminescence; at 20 µM (top of the series).
The nature of test [8]: NPC library primary testing for decreased DLD-1 cell viability via CellTiter-Glo (AID 1117346;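 active = compounds that lower survival of DLD-1 colon cancer cells in the luminescence readout, no cutoff given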). To be noted: DLD-1 viability, CellTiter-Glo luminescence; at 20 µM (top of the series).
For test [9], the target named is 6-phosphogluconate dehydrogenase, decarboxylating (Homo sapiens) (UniProt P52209). The experiment in a line: inhibition of human phosphogluconate dehydrogenase – biochemical, recombinant enzyme, NADPH absorbance, primary screen (AID 1159550;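 active = at least 20% inhibition of 6-phosphogluconate dehydrogenase activity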). To be noted: recombinant 6PGD, NADPH absorbance 341 nm; at 10 µM; stronger effect = higher value.
Test [10] can be described thus: modulation of C. elegans fzo-1 (AID 1259413; call rule not given here;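 note: fzo-1 mutant C. elegans worms in liquid wells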). To be noted: C. elegans fzo-1 modulator screen, mean read-out; stronger effect = higher value.
Test [11] is described as follows: EMT-state selective cytotoxicity in co-culture – imaging, PC-3E GFP, TEM4-18 mCherry, primary screen (AID 1345086;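 active = compounds killing one labelled cell type while sparing the other, by normalised counts and ratio limits, not self-fluorescent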;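 for all read-outs here: cells exposed to compound for 72 h before imaging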;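 for red/green cell ratio (normalised): normalised mesenchymal count divided by normalised epithelial count so high means epithelial killing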). The following applies: PC-3E GFP / TEM4-18 mCherry co-culture, imaging cell counts, at 1 µM; for red/green cell ratio (normalised): actives lie on both sides, counts scaled to control wells, 1 = unselective.
A short description of test [12]: MELAS cybrid and Rieske KO viability enhancers – cell-based, MELAS cybrids, Rieske KO mouse fibroblasts, CellTiter-Glo, primary screen (AID 1508586;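 active = mean z-score across replicates of 1.96 or higher in either the MELAS or the Rieske mutant cell line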;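 note: z relative to plate mean and SD of compound and empty wells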). The following applies: low glucose.
Test [13] concerns the target NAD(+) hydrolase SARM1 (Homo sapiens) (UniProt Q6SZW1). The experiment in a line: blocking NAD cleavage by SARM1 SAM-TIR – cell lysate, NAD-Glo luminescence (AID 1508614;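 active = compound whose remaining NAD level is above about 45 nM, limit read from the data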;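 note: higher remaining NAD means stronger inhibition of SARM1 NADase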). The following applies: SAM-TIR HEK293T lysate NADase, at 1 µM, stronger effect = higher value.
Test [14] addresses Mitogen-activated protein kinase 7 (Homo sapiens) (UniProt Q13164). The experiment in a line: Gal4-ERK5 driven luciferase induction – cell-based, HTS, primary screen (AID 1508626;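 active = luciferase signal above three times the same-plate solvent-only control wells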;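 note: luciferase driven by Gal4-ERK5 fusion binding five Gal4 sites before minimal TATA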). The following applies: HeLa Gal4-ERK5 transactivation, 18 h, at 5 µM, stronger effect = higher value.
A further test relates to F380Y. The experiment in a line: BK channel mutant inhibitors and activators – cell-based, U2OS BacMam, thallium flux, beta subunits, selectivity assay, profiling panel (AID 1259406).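 Note: initial slope of Thallos dye fluorescence rise after thallium is added; log ratio against the mean of 0.3% DMSO vehicle wells on the same plate.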 The following applies: U2OS BacMam BK variants, at 30 µM.
For a further test, the system named is F380Y/beta1. The description is as above. To be noted: U2OS BacMam BK variants, at 30 µM.
The next test has as its system F380Y/beta2Delta. The test is described as above. To be noted: U2OS BacMam BK variants, at 30 µM.
A further test deals with F380Y/beta4. The test is described as above. The following applies: U2OS BacMam BK variants, at 30 µM.
Test [15] deals with Calcium-activated potassium channel subunit alpha-1 (Homo sapiens) + Leucine-rich repeat-containing protein 26 (Homo sapiens) (UniProt Q12791+Q2I0M4). The test is described as above. To be noted: U2OS BacMam BK variants, F380Y/Slo1WT/gamma1, at 30 µM.
Where [16] appears, read: measured here: epithelial PC-3E GFP cell survival.
The mark [17] stands for this setting: measured here: mesenchymal TEM4-18 mCherry cell survival.
Setting [18] is: MELAS cybrid survival, CellTiter-Glo 48 h, stronger effect = higher value.
The mark [19] stands for this setting: Rieske KO mouse fibroblast survival, CellTiter-Glo 72 h.

Molecules are shown by their SMILES. Where “and” joins values, the source holds several entries; their conditions need not be identical. Equal entries are not always repeated. Calls of active or inactive are those of the source.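 Rule for the calls, unless noted: active = thallium flux through the channel raised or lowered by more than 3 SD from vehicle-only wells, actives on both sides; inactive = the rest.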

Calcium-activated potassium channel subunit alpha-1 (Homo sapiens) + Leucine-rich repeat-containing protein 26 (Homo sapiens), sequence (Q2I0M4 whole entry, looked up, one chain of several): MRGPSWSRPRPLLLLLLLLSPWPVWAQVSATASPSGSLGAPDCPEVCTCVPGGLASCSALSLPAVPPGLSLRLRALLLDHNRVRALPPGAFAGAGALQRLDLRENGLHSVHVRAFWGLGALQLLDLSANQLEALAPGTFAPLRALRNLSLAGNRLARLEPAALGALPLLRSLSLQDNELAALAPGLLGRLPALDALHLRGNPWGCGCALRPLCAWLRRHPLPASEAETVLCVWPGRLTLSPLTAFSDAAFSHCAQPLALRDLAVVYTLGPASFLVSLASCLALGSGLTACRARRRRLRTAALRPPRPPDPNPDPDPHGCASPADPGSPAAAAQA
6-phosphogluconate dehydrogenase, decarboxylating (Homo sapiens), sequence (P52209 whole entry, looked up): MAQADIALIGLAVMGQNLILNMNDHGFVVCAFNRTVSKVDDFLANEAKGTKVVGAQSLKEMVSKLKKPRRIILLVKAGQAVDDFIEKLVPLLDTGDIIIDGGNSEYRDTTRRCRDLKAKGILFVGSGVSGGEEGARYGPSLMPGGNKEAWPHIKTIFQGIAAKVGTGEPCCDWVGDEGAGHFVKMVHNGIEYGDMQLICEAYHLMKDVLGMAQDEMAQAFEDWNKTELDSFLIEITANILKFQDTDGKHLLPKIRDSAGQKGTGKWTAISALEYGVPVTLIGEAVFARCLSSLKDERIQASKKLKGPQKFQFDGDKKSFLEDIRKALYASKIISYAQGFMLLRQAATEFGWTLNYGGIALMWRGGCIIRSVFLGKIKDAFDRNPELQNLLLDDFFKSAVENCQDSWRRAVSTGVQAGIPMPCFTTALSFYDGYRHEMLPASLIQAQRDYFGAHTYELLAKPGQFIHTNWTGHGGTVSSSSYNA
Mitogen-activated protein kinase 7 (Homo sapiens), sequence (Q13164 whole entry, looked up, the tested form may be a part): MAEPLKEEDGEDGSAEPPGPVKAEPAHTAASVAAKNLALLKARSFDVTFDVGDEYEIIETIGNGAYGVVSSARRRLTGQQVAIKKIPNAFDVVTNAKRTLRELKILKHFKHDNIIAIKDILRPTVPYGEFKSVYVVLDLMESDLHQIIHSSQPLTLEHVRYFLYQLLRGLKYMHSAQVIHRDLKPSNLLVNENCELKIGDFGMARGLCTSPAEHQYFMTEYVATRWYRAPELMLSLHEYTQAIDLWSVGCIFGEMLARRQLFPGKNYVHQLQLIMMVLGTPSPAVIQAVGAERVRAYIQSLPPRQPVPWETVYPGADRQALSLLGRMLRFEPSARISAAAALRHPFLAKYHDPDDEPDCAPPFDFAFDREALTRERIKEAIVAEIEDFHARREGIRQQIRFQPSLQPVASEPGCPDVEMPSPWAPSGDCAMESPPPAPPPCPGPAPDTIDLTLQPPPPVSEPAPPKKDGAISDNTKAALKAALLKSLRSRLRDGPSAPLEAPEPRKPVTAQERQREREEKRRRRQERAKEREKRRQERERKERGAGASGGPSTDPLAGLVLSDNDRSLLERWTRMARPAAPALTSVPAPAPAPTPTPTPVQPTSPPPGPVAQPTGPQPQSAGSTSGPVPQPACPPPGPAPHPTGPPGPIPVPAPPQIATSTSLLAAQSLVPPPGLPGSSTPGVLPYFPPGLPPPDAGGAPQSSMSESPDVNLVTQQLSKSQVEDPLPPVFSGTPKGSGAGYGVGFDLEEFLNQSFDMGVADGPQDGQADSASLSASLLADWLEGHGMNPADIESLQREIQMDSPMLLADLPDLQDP
NAD(+) hydrolase SARM1 (Homo sapiens), sequence (Q6SZW1 whole entry, looked up, the tested form may be a part): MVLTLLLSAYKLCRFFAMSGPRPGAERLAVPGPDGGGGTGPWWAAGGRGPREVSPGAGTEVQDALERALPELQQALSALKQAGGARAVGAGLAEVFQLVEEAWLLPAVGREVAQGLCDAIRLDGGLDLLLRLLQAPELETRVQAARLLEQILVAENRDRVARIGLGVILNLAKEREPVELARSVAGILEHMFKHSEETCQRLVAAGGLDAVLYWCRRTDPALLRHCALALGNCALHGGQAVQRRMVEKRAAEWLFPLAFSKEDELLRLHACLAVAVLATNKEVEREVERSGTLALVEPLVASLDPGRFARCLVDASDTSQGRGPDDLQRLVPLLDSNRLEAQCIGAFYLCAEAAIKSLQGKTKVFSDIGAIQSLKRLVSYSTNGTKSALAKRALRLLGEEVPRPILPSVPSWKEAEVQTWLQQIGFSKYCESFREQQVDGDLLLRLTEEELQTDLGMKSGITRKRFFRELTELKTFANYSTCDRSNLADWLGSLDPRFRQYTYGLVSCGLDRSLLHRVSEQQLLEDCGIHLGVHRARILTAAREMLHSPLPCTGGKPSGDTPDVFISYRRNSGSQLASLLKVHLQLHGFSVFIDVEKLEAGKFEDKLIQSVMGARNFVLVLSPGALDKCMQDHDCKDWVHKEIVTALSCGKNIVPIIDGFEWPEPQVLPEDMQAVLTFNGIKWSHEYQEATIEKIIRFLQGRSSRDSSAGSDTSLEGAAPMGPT

By inhibition is commonly meant the relative decrease from the control value, in per cent. Turning to `O=C(CCCN1CC=C(n2c(=O)[nH]c3ccccc32)CC1)c1ccc(F)cc1`, the nuclear beta-catenin stimulation was 1% (inactive) in [1] (at 10 µM) and 0.3% in [1] (stimulation, at 2 µM). Besides, the insulin secretion stimulation in [2] was 2.7% (inactive). The viability decrease in test [3] was -5.9% (inactive). Moreover, in [4], the tube area decrease is 16.2% (inactive). Also, in test [5], the GLP1 secretion stimulation is -0.5% (inactive). In [6], the inhibition of viability was 28.5% (inactive). Besides, the values for the viability decrease (inhibition) in test [7] and in [8] were 10.4% (inactive) and 3.7% (inactive), respectively. Further, the inhibition in [9] was 12.8% (inactive). Also, the mean signal in test [10] is 249 (inactive). Also, in test [11], the red/green cell ratio (normalised) was 0.96 (inactive). The normalised cell number was 0.94 in [11] (setting [16]) and 0.9 in [11] (setting [17]). Moreover, the z-score in test [12] (setting [18]) is -0.163 (inactive) and 0.567 (inactive); in test [12] (setting [19]), -0.119 and 0.175. For the same molecule, the remaining NAD in [13] is 10 nM (inactive). The luciferase signal in test [14] is 68 AU (inactive). Also, the log fold change Tl+ flux in the test on F380Y is 0.0359 (inactive); in the test on F380Y/beta1, -0.0432 (inactive); in the test with F380Y/beta2Delta, 0.058 (inactive); in the test with F380Y/beta4, 0.0551 (inactive); in test [15], -0.0307 (inactive).

As for `CSc1ccc2c(c1)N(CCC1CCCCN1C)c1ccccc1S2` (centres undefined), the nuclear beta-catenin stimulation was 22.9% (inactive) in [1] (at 10 µM) and 1.6% in [1] (stimulation, at 2 µM). The insulin secretion stimulation in [2] was 5.6% (inactive). Besides, the viability decrease in test [3] is 110% (active). Further, the tube area decrease in test [4] was 103% (active). Besides, the GLP1 secretion stimulation in [5] is 12.4% (inactive). Besides, the inhibition of viability in [6] was 112% (active). Moreover, the viability decrease (inhibition) is 133% (active) in test [7] and 101% (active) in test [8]. Further, in [9], the inhibition is -1.24% (inactive). Also, in test [10], the mean signal is 275 (inactive). The red/green cell ratio (normalised) in [11] was 1.09 (inactive). For the same molecule, the normalised cell number in [11] (setting [16]) worked out at 0.88; in test [11] (setting [17]), 0.96. Also, the z-score in [12] (setting [18]) was -1.63 (inactive) and -1.09; in test [12] (setting [19]), 0.0893 and 2.14. In addition, the remaining NAD in test [13] is 10 nM (inactive). Also, in test [14], the luciferase signal is 40 AU (inactive). Moreover, the log fold change Tl+ flux is 0.0395 (inactive) with F380Y; 0.338 (active) with F380Y/beta1; 0.193 (active) with F380Y/beta2Delta; 0.259 (active) with F380Y/beta4; 0.0351 (inactive) in [15].

As for `OC(CCN1CCCCC1)(c1ccccc1)C1CCCCC1` (centres undefined), the nuclear beta-catenin stimulation was -1.1% (inactive) in test [1] (at 10 µM) and 7.5% in [1] (stimulation, at 2 µM). In [2], the insulin secretion stimulation was 12.4% (inactive). The viability decrease in test [3] was -59.3% (inactive). In addition, the tube area decrease in test [4] is 5% (inactive). Further, in [5], the GLP1 secretion stimulation was 3.3% (inactive). The inhibition of viability in test [6] was 34.2% (inactive). The viability decrease (inhibition) was 67.1% (active) in test [7] and 18.6% (inactive) in test [8]. For the same molecule, in test [9], the inhibition is 5.23% (inactive). The mean signal in test [10] was 211 (inactive). In addition, the red/green cell ratio (normalised) in test [11] is 1.08 (inactive). For the same molecule, the normalised cell number in test [11] (setting [16]) amounted to 0.92; in test [11] (setting [17]) it was 1. The results for the z-score in test [12] (setting [18]) and in test [12] (setting [19]) were 0.423 (inactive) and 0.169, respectively. In addition, the remaining NAD in test [13] was 10 nM (inactive). Besides, the luciferase signal in test [14] is 56 AU (inactive). The log fold change Tl+ flux in the test on F380Y was 0.0654 (inactive); in the test on F380Y/beta1, 0.00768 (inactive); in the test on F380Y/beta2Delta it was -0.0109 (inactive); with F380Y/beta4, 0.0698 (inactive); in [15] it was -0.0285 (inactive).
